# Results as given in PubChem BioAssay (NCATS).
# Results filed as inconclusive are left out. The source made the active and inactive calls. Calls come from the whole dose curve; as a rule, active = well fitted curve in the direction sought with a large enough effect; inconclusive = small, poorly fitted or top-dose-only effect, or another doubt; inactive = no such curve, though single readings can be large or run the other way.
# Assay: Cytometric Cell-Based qHTS for Inhibitors of the mTORC1 Signaling Pathway in MEF (Tsc2-/-, p53-/-) Cells (AID 2660);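 note: Tsc2 and p53 null MEFs carrying empty vector with compound for 24 h; percent of cells above a phospho-rpS6 to PI ratio cutoff in each well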
# Settings: mTORC1 pathway cytometry; series mostly up to 38.3 µM
# From the text: NIH Molecular Libraries Probe Production Centers Network [MLPCN]
# NIH Chemical Genomics Center [NCGC]
# Assay Submitter (PI): Blenis, John; Hoffman, Greg; Harvard University
# NCGC Assay Overview: The mammalian target of rapamycin (mTOR) is an intracellular serine/threonine kinase Aberrant regulation of mTOR signaling plays a causative role in a number of human diseases, including cancer, benign tumors such as lymphangioleiomyomatosis (LAM) and Tuberous Sclerosis Complex (TSC), and metabolic diseases such as diabetes and obesity. This project aims to identify inhibitors of ribosomal protein S6 (rpS6) phosphorylation. The phosphorylation of rpS6 is a key event downstream of mTOR activation. The assay uses a phospho-specific antibody of phospho-rpS6 to detect inhibitors of mTOR activation. Mutations in the Tsc1 and Tsc2 genes are the underlying genetic lesions responsible for TSC, causing constitutive activation of the mTORC1 pathway and leading to profound effects on cell metabolism. Aberrant metabolism in cancer has recently received significant attention as a target to develop therapeutic agents in the treatment of cancer.1 As Tsc2-/- cells have lost the ability to respond to energy and growth factor deprivation, these cells are unable to properly down regulate cellular biosynthetic processes in response to metabolic stress, and are thus extremely sensitive to glucose deprivation-induced death.2 A central goal of this project is to explore the unique cell survival and metabolic properties of cells with Tsc1 or Tsc2 by screening for compounds that selectively target the Tsc2-/- MEFs by screening both Tsc2-/- and WT MEF cell lines. We hope to better understand these aspects of TSC physiology in order to exploit them for therapeutic benefit.
# NCGC Acumen Assay Protocol Summary:
# For quantitative high throughput analysis of mTORC1 signaling, we developed a cell-based assay for immuno-fluorescence based detection of rpS6 phosphorylation on the Acumen Explorer that will be used a platform for the primary small molecule screen. Mouse embryonic fibroblasts (MEFs) are cultured in 1536-well plates using DMEM + 10% FBS. Twenty-four hrs after plating, test compounds (solubilized in DMSO) are delivered and incubated with the cells for 24 hrs at 37 degree Celsius. Following the incubation, media with compound is aspirated and the cells are fixed in 4% paraformaldehyde (PFA) containing PBS + 0.2% TX-100. Next, PFA is aspirated, cells are washed two times with PBS plus 0.2% TX-100 and the cells are blocked for 1 hr at room temperature (blocking buffer: LiCOR Blocking Buffer plus 0.2% TX-100). This is followed by aspiration and staining with Alexa-488 conjugated-phospho-rpS6 Ser235/236 antibody for 2 hours at room temperature (Cell Signaling Technology # 4803, 1:50 dilution in blocking buffer). Cells are washed two times with PBS plus 0.2% TX-100, and stained with 10 uM propidium iodide (PI) for 20-25 minutes for cell number measurement (1:500 dilution of Hoescht staining is also added for IN Cell imaging). The plates are scanned on the Acumen Explorer laser scanning instrument (TTP Labtech) using the 488nm laser for simultaneous excitation of the Alexa-488 and PI. The fluorescence emission from the Alexa-488 conjugated rpS6 phospho-235/236 antibody staining is selected using a […] band pass filter. Fluorescence emission from the PI stain is selected using a 575-640 nm band pass filter. The normalized phospho-S6 staining is calculated as the ratio of the integrated Alexa 488 intensity divided by the integrated PI intensity for the single concentration rapamycin control (7.5 nM) and DMSO columns. […] Inhibition of the pathway is defined based on the normalized phospho-S6 intensity in rapamycin treated cells. […]
row,SMILES,outcome
1,CC[C@@H](CO)NC(=O)[C@@H]1C=C2c3cccc4[nH]cc(c34)C[C@H]2N(C)C1,inactive
2,c1ccc(C2CC2)c(OCC2=NCCN2)c1,inactive
3,Cc1ncc(CNC(=O)N(CCCl)N=O)c(N)n1,inactive
4,CCCN1CCC[C@@H]2Cc3nc(N)ncc3C[C@H]21,inactive
5,Cc1cccc(C)c1NC(=O)CN1CCCC1=O,inactive
6,CC[C@@H](CO)NC(=O)[C@@H]1C=C2c3cccc4c3c(cn4C)C[C@H]2N(C)C1,inactive
7,Nc1ccncc1,inactive
8,C[C@@H]1O[C@@H](O[C@H]2C[C@@H](O)[C@]3(CO)[C@H]4[C@H](O)C[C@]5(C)[C@@H](C6=CC(=O)OC6)CC[C@]5(O)[C@@H]4CC[C@]3(O)C2)[C@H](O)[C@H](O)[C@H]1O,inactive
9,CC(=O)[C@H]1CC[C@H]2[C@@H]3CC[C@H]4C[C@](C)(O)CC[C@]4(C)[C@H]3CC[C@]12C,inactive
10,NCC(CC(=O)O)c1ccc(Cl)cc1 (stereo not given),inactive
11,NCC1(CC(=O)O)CCCCC1,inactive
12,C=C(C)[C@H]1Cc2c(ccc3c2O[C@@H]2COc4cc(OC)c(OC)cc4[C@@H]2C3=O)O1,inactive
13,COC[C@H]1OC(=O)c2coc3c2[C@@]1(C)C1=C(C3=O)C2CCC(=O)[C@@]2(C)C[C@H]1OC(C)=O (stereo not given in full),inactive
14,O=C1NCN(c2ccccc2)C12CCN(CC1COc3ccccc3O1)CC2 (stereo not given),inactive
15,CNCC(O)c1ccc(O)cc1 (stereo not given),inactive
16,O=c1[nH]c2ccccc2n1CCCN1CCC(n2c(=O)[nH]c3cc(Cl)ccc32)CC1,inactive
17,CC(C)=CCOc1c2occc2cc2ccc(=O)oc12,inactive
18,NCC(O)c1ccc(O)cc1 (stereo not given),inactive
19,CC(O)(CS(=O)(=O)c1ccc(F)cc1)C(=O)Nc1ccc(C#N)c(C(F)(F)F)c1 (stereo not given),inactive
20,NN=C(N)N,inactive
21,CC(CCc1ccccc1)NC(C)C(O)c1ccc(O)cc1 (stereo not given),inactive
22,Cc1ccc(S(=O)(=O)N[C@@H](CCCCN)C(=O)CCl)cc1,inactive
23,N#CC(C#N)=Cc1ccc(O)c(O)c1,inactive
24,Cc1cccc(C)c1NC1=NCCCS1,inactive
25,CCCC(C)(COC(N)=O)COC(=O)NC(C)C (stereo not given),inactive
26,CCCN1CCC[C@@H]2Cc3[nH]ncc3C[C@H]21,inactive
27,COc1ccccc1N1CCNCC1,inactive
28,COc1ccc(C(CN(C)C)C2(O)CCCCC2)cc1 (stereo not given),inactive
29,CCC1(C2=NCCN2)Cc2ccccc2O1 (stereo not given),inactive
30,CC(=O)[C@H]1CC[C@H]2[C@@H]3CC[C@H]4C[C@H](O)CC[C@]4(C)[C@H]3C(=O)C[C@]12C,inactive
